Results as given in PubChem BioAssay (NCATS).
Inconclusive results are not listed. Activity calls are given as the source filed them. Unless noted, calls follow the shape of the dose curve; as a rule, active = well fitted curve in the direction sought with a large enough effect; inconclusive = small, poorly fitted or top-dose-only effect, or another doubt; inactive = no such curve, though single readings can be large; an effect the other way counts as inactive or inconclusive.

Assays:
[1] = molecular target: Alpha-galactosidase (Coffea arabica) (UniProt Q42656); test: Counterscreen for Glucocerebrosidase Inhibitors: qHTS Assay for Coffee Bean alpha-Galactosidase at pH 4.5 (AID 957); settings: purified coffee bean alpha-galactosidase, fluorogenic substrate; series mostly up to 76.9 µM
Alpha-galactosidase (Coffea arabica), sequence (Q42656 whole entry, looked up): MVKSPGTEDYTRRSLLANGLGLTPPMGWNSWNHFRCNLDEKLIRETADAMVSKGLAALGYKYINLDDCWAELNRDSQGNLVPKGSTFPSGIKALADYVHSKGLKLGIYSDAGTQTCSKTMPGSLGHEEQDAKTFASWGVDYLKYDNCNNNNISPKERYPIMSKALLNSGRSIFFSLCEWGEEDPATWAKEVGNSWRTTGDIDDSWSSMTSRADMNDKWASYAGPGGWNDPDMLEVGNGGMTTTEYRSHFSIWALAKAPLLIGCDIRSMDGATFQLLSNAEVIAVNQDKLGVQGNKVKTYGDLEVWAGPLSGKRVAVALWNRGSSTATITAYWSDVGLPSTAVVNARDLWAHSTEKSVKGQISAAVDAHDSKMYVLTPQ
Summary of the method: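 Enzyme is added first (2 nM final), then compounds titrated from 0.7 nM to 77 uM, then 80 uM 4-methylumbelliferyl alpha-D-galactopyranoside; after 20 min at room temperature a pH 10 NaOH/glycine stop precedes fluorescence reading at 365/440 nm.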

[2] = molecular target: Alpha-galactosidase (Coffea arabica) (UniProt Q42656); test: Counterscreen for Glucocerebrosidase Inhibitors: qHTS Assay for Coffee Bean alpha-Galactosidase at pH 5.9 (AID 998); settings: coffee bean alpha-galactosidase enzyme assay; series mostly up to 76.9 µM
Summary of the method: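 Enzyme 2 nM + cpd (0.7 nM–77 uM titration) + 4-MU-alpha-Gal 80 uM, pH 5.9 citrate/Tween-20, RT 20 min, NaOH/glycine stop pH 10, fluor 365/440. Normalized to no-enzyme and full-activity controls; Hill-fit AC50.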

[3] = Validation screen for inhibitors of Lassa infection (AID 463096; calls by dose curve); settings: Lassa virus infection, cell-based; series mostly up to 46.1 µM
[4] = qHTS for Inhibitors of the Functional Ribonucleoprotein Complex (vRNP) of Lassa (LASV) Arenavirus: LASV Primary Screen - GLuc reporter signal (AID 1347082; calls by dose curve; tested in HEK293 reporter line; also: nearly all actives have a fitted effect of over 60% in size); settings: LASV minigenome vRNP, Gaussia luciferase reporter; series mostly up to 57.5 µM
[5] = qHTS for Inhibitors of the Functional Ribonucleoprotein Complex (vRNP) of Lassa (LASV) Arenavirus: Viability assay - alamar blue signal for LASV Primary Screen (AID 1347083; calls by dose curve; tested in HEK293 reporter line; also: nearly all actives have a fitted effect of over 80% in size); settings: cell viability, alamar blue fluorescence (LASV minigenome counter-screen); series mostly up to 57.5 µM
[6] = qHTS for Inhibitors of the Functional Ribonucleoprotein Complex (vRNP) of Lymphocytic Choriomeningitis Arenaviruses (LCMV): Viability assay - alamar blue signal for LCMV Primary Screen (AID 1347085; calls by dose curve; tested in HEK293 reporter line; also: nearly all actives have a fitted effect of over 80% in size); settings: alamar blue viability counter-screen, LCMV vRNP screen cells; series mostly up to 57.5 µM
[7] = molecular target: Nucleoprotein (Lymphocytic choriomeningitis virus (strain Armstrong)) (UniProt P09992); test: qHTS for Inhibitors of the Functional Ribonucleoprotein Complex (vRNP) of Lymphocytic Choriomeningitis Arenaviruses (LCMV): LCMV Primary Screen - GLuc reporter signal (AID 1347086; calls by dose curve; also: nearly all actives have a fitted effect of over 70% in size); settings: LCMV minigenome vRNP cell assay, Gaussia luciferase reporter; series mostly up to 57.5 µM
Nucleoprotein (Lymphocytic choriomeningitis virus (strain Armstrong)), sequence (P09992 whole entry, looked up): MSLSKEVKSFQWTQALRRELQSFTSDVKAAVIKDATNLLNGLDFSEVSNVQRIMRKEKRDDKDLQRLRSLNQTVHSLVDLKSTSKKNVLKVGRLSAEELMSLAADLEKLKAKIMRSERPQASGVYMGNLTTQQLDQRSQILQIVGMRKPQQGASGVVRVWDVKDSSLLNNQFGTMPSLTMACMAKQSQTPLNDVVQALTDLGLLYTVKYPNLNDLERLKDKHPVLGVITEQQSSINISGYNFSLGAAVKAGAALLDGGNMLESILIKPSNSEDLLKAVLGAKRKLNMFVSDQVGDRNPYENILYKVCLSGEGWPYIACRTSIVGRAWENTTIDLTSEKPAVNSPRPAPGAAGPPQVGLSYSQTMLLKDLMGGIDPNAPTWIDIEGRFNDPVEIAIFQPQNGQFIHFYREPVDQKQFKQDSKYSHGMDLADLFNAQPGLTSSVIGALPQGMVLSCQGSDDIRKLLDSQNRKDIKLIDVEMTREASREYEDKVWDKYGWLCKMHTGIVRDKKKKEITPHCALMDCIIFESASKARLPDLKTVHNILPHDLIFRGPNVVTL

[8] = molecular target: M-phase phosphoprotein 8 (Homo sapiens) (UniProt Q99549); test: qHTS Validation Assay for Inhibitors for MPP8 Chromodomain Interactions with Methylated Histone Tails (AID 488949); settings: AlphaScreen MPP8 binding to H3K9me3 peptide; series mostly up to 114 µM;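 also: AlphaScreen signal from MPP8 chromodomain bound to biotinylated H3K9me3 peptide; top concentration of the series differs between compounds; nearly all actives have a fitted effect of over 55% in size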
M-phase phosphoprotein 8 (Homo sapiens), sequence (Q99549 whole entry, looked up): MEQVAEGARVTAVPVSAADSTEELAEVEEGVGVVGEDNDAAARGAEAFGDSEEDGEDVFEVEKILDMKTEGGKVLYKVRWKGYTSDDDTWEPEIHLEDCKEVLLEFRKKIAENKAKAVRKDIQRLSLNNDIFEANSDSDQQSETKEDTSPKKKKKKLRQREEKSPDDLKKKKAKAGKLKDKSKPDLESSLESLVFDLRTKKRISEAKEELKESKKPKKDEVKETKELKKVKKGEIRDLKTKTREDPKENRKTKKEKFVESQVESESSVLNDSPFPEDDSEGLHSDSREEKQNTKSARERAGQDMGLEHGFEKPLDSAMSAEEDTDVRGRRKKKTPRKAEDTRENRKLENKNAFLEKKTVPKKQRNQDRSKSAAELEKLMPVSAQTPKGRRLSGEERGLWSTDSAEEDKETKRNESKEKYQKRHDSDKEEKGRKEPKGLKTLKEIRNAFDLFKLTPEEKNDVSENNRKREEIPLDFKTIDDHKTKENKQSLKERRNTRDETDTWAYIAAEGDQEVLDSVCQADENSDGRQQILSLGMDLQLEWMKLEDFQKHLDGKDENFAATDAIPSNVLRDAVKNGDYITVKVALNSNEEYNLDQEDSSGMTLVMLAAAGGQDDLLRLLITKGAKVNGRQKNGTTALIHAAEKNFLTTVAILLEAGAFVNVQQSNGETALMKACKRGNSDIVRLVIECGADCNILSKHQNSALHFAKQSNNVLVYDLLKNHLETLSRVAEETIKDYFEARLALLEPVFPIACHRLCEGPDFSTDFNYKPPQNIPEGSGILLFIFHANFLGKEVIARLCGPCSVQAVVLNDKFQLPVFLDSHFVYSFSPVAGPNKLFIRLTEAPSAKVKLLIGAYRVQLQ
Summary of the method: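 MPP8 (50 nM) was preincubated with biotinylated H3(1-18)K9me3 peptide (50 nM) in PBS pH 7.4, 0.01% Tween-20 for 30 min at room temperature, then with compounds for 30 min; binding was detected by AlphaScreen.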

[9] = Inducers of the Endoplasmic Reticulum Stress Response (ERSR) in human glioma: Validation (AID 504836); settings: human glioma cells, ER stress response reporter; series mostly up to 38.3 µM
Summary of the method: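 Stably transfected U87-MG glioma cells carrying a GRP78-based luciferase sensor; 16 h compound incubation. Luminescence end-point read 10 min after Bright-Glo addition at room temperature.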

[10] = molecular target: Arylsulfatase A (Homo sapiens) (UniProt P15289); test: qHTS screen for enhancers of Arylsulfatase A (ASA1): LOPAC Validation Assay (AID 720538); settings: ASA enzyme activity, LOPAC qHTS enhancer assay; series mostly up to 57.5 µM
Arylsulfatase A (Homo sapiens), sequence (P15289 whole entry, looked up): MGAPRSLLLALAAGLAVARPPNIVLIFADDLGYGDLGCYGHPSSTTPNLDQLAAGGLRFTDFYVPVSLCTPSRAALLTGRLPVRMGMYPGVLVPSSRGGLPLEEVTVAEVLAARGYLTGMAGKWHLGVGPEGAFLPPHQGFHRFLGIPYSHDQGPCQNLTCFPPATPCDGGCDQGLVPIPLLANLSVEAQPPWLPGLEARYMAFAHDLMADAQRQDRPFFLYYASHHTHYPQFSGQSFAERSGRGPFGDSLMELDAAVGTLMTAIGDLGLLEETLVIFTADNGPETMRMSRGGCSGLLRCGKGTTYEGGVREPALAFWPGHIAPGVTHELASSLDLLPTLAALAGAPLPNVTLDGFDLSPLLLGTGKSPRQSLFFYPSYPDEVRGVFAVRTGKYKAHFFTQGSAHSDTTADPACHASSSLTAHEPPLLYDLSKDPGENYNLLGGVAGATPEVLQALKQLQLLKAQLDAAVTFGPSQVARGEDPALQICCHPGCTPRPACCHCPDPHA
Summary of the method: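 SV40-transformed skin fibroblasts from an MLD patient (ASA-I179S) were treated with compounds for 48h at 37 degree C, then lysed with 0.5mM pNCS final substrate for 14h at room temperature; NaOH stop, fluorescence read (Ex=525 nm; Em=598 nm).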

[11] = molecular target: Flap endonuclease 1 (Homo sapiens) (UniProt P39748); test: qHTS Validation Assay for the Inhibitors of Human Flap endonuclease 1 (FEN1) (AID 488816); settings: FEN1 nuclease activity, fluorogenic DNA substrate; series mostly up to 57.1 µM
Flap endonuclease 1 (Homo sapiens), sequence (P39748 whole entry, looked up): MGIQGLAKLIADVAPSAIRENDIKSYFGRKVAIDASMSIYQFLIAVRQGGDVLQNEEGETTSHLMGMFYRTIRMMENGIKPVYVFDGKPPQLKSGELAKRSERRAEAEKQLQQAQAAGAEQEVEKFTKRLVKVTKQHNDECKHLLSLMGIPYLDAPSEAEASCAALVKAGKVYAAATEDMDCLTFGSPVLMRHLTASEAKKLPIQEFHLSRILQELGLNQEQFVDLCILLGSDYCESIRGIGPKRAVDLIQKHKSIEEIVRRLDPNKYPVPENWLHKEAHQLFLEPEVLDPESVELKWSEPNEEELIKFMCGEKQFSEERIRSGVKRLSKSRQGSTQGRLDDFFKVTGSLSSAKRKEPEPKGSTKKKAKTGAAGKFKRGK
Summary of the method: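 Enzyme reagent 10 nM; cpds pinned; 15 min RT preinc.; substrate 50 nM final; reads t=0 and 15 min; no-enzyme buffer wells as neg. control; normalized data, 4-parameter Hill fit.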

[12] = Quantitative high throughput screen for delayed death inhibitors of the malarial parasite plastid, 48 hour incubation (AID 488752); settings: Plasmodium falciparum growth; series mostly up to 28.7 µM; also: potency is read from the fitted curve at half-maximal effect; nearly all actives have a fitted effect of over 65% in size
Summary of the method: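 First, compound was pinned into RPMI 1640 medium containing 0.5% Albumax. Next, reporter-parasite-infected erythrocytes were added to 2% hematocrit and 0.1% parasitemia. After 48 h at 37 C under 5% CO2, luciferase detection reagent was added and luminescence read.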

Measured: Potency

COc1ccc2c(c1)c(CC(=O)O)c(C)n2Cc1ccc(Cl)cc1
inactive: [1] | [2] | [3] | [4] | [5] | [6] | [7]

C[C@]12C=CC(=O)C=C1CC[C@@H]1C2=CC[C@]2(C)[C@@H](C(=O)CN3CCN(c4cc(N5CCCC5)nc(N5CCCC5)n4)CC3)CC[C@@H]12
inactive: [8] | [9] | [10] | [4] | [5] | [6] | [7]

Nc1ncnc2c1c(I)cn2[C@@H]1C[C@H](N)[C@@H](O)[C@H]1O
inactive: [9] | [4] | [5] | [6] | [7]

O=C(O)CC1CC(c2ccccc2)=NO1 (centres undefined)
inactive: [11] | [9] | [10] | [4] | [5] | [6] | [7]

NS(=O)(=O)c1cccc2c1c([N+](=O)[O-])cc1nc(O)c(O)nc12
inactive: [1] | [2] | [3] | [4] | [5] | [6] | [7]

CC1CC2C3CCC4=CC(=O)C=C[C@]4(C)[C@@]3(F)[C@@H](O)C[C@]2(C)[C@@]1(O)C(=O)CO (some centres undefined)
inactive: [9] | [4] | [5] | [6] | [7]

c1ccc2c(c1)CCC[C@H]2Nc1nc2ccccc2[nH]1
inactive: [9] | [4] | [5] | [6] | [7]

CN1CCc2cccc3c2C1Cc1ccc(O)c(O)c1-3 (centres undefined)
active: [12] 3.7 µM
inactive: [9] | [4] | [5] | [6] | [7]

Cc1cccc(/C=C/c2ccccc2)n1
inactive: [9] | [4] | [5] | [6] | [7]

CNC(=O)[C@H]1O[C@@H](n2cnc3c(NCc4cccc(I)c4)ncnc32)[C@H](O)[C@@H]1O
inactive: [9] | [4] | [5] | [6] | [7]

CC(C)(C)[C@]1(O)CCN2C[C@H]3c4ccccc4CCc4cccc(c43)[C@@H]2C1
inactive: [9] | [4] | [5] | [6] | [7]

CN1C2CCCC1CC(NC(=O)c1nn(C)c3ccccc13)C2 (centres undefined)
inactive: [9] | [4] | [5] | [6] | [7]

COC(=O)C1=CO[C@@H](O)[C@@H]2C(CO)=CC[C@H]12
inactive: [9] | [4] | [5] | [6] | [7]

Clc1ccc(N2CCN(Cc3cc4ccccn4n3)CC2)cc1
inactive: [9] | [4] | [5] | [6] | [7]

N#C/C(=C\c1ccc(-c2cc(Cl)ccc2Cl)o1)C(=O)Nc1cccc2ncccc12
inactive: [9] | [4] | [5] | [6] | [7]

CCCCC#Cc1nc(NC)c2ncn([C@@H]3O[C@H](CO)[C@@H](O)[C@H]3O)c2n1
inactive: [9] | [4] | [5] | [6] | [7]

CCCCCCCCCCC(C)(C)C(=O)Nc1c(OC)cc(OC)cc1OC
inactive: [9] | [4] | [5] | [6] | [7]

Oc1cc2c(c(Cl)c1O)CCNCC2c1ccccc1 (centres undefined)
inactive: [9] | [4] | [5] | [6] | [7]

O=C1/C(=C/c2ccsc2)CC/C1=C\c1cccs1
inactive: [9] | [4] | [5] | [6] | [7]

C[N+](C)(C)CCOP(=O)(O)OP(=O)([O-])OC[C@H]1O[C@@H](n2ccc(N)nc2=O)[C@H](O)[C@@H]1O
inactive: [9] | [4] | [5] | [6] | [7]

NC(=S)NCCC[C@H](N)C(=O)O
inactive: [9] | [4] | [5] | [6] | [7]

Cn1ncc(S(=O)(=O)Cc2ccccc2)c(Br)c1=O
inactive: [9] | [4] | [5] | [6] | [7]

N[C@H](C(=O)O)[C@H]1C[C@@H]1C(=O)O
inactive: [9] | [4] | [5] | [6] | [7]

CSc1nc(N)c2ncn([C@@H]3O[C@H](COP(=O)(O)OP(=O)(O)OP(=O)(O)O)[C@@H](O)[C@H]3O)c2n1
inactive: [9] | [4] | [5] | [6] | [7]

Nc1nc(Cl)nc2c1ncn2[C@@H]1O[C@H](CO)[C@@H](O)[C@H]1O
inactive: [9] | [4] | [5] | [6] | [7]

C=C1C[C@@]23CC[C@H]4[C@@](C)(CCC[C@@]4(C)C(=O)OC4OC(CO)C(O)C(O)C4O)[C@@H]2CC[C@]1(OC1OC(CO)C(O)C(O)C1OC1OC(CO)C(O)C(O)C1O)C3 (some centres undefined)
inactive: [9] | [4] | [5] | [6] | [7]

c1ccc(C(NCc2cccnc2)(c2ccccc2)c2ccccc2)cc1
inactive: [9] | [4] | [5] | [6] | [7]

C[C@H]1O[C@@H](n2cc(F)c(=O)[nH]c2=O)[C@H](O)[C@H]1O
inactive: [9] | [4] | [5] | [6] | [7]

O=c1[nH]c(=S)[nH]c(-c2ccccc2)c1Cc1c(O)ccc2ccccc12
inactive: [9] | [4] | [5] | [6] | [7]

NC[C@@H]1O[C@H](c2ccccc2)Cc2c1ccc(O)c2O
inactive: [9] | [4] | [5] | [6] | [7]
